Common to all, as to test: NCI-60 one-dose screen, 48 h (100 = growth as untreated, 0 = no growth, -100 = all killed)
Conditions in all cases: 10 µM unless noted

Assay [1] deals with RPMI-8226 leukemia.
Assay [2] relates to OVCAR-8 ovarian.
Assay [3] relates to OVCAR-5 ovarian.
Assay [4] concerns OVCAR-4 ovarian.
The subject of assay [5] is SK-OV-3 ovarian.
For assay [6], the system named is IGROV1 ovarian.
Assay [7] has as its system OVCAR-3 ovarian.
Assay [8] deals with HS 578T breast.
In assay [9] the test system is NCI/ADR-RES ovarian.
In assay [10] the test system is SR leukemia.

About 83,000 compounds went through this panel and 20% of them were active in at least one assay; those are over-represented in the sample as a whole.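 The endpoint reported here, percent growth, reads 100 for growth as untreated, 0 for no net growth and -100 for all cells dead.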 A number with no mark means an inactive call. The source made the active and inactive calls. How the source made its calls: active means growth percent below 10; inactive means the rest.

Consider `CC(C)Cn1cnc2c(NCn3nc(-c4cc(Cl)cc(Cl)c4Cl)n(/N=C/c4ccc(Cl)cc4)c3=S)nc3ccccc3c21`, for which the growth in assay [1] was 44.3%; in assay [2], 72.4%; in assay [3] it was 92.1%; in assay [4], 71.1%; in assay [5], 110%; in assay [6], 4.11% (active). For the same compound, the growth in assay [7] was 98%; in assay [8], 94%; in [9], 56.3%.

Consider `Cc1cc(=O)[nH]c(/C(=N/Nc2ccccc2)C(=O)c2ccc(Cl)cc2)n1`, for which the growth is 96.6% in assay [1]; 92.8% in [2]; 117% in assay [3]; 111% in assay [4]; 98.3% in assay [5]; 17.6% in assay [6]. For the same compound, the growth is 97.5% in assay [7], 83.6% in [8] and 106% in [9].

Turning to `COc1cc(/C=C/C(=O)CC(=O)/C=C/c2ccc(OC(=O)CCNC34CC5CC(CC(C5)C3)C4)c(OC)c2)ccc1OC(=O)CCNC12CC3CC(CC(C3)C1)C2`, the growth in assay [1] was -30.4% (active); in assay [2], 14.7%; in assay [3], 51.8%; in assay [4], 65.3%; in [5] it was 63.8%; in [6], 6.65% (active). For the same compound, the growth in assay [7] is -7.82% (active); in assay [8] it was 19.3%.

As for `COc1cccc(-c2nc(-c3ccc(N)cc3)co2)c1`, the growth in assay [1] was 89.5%; in assay [2] it was 85.8%; in [3] it was 115%; in assay [4], 109%; in [5] it was 118%; in assay [6] it was -0.817% (active). The growth in assay [7] was 82%; in assay [8], 115%; in [9], 92.8%.

For the compound `C(#Cc1ccccc1C#Cc1ccccn1)c1ccc(OCCCCCCOc2ccc(C#Cc3ccccc3C#Cc3ccccn3)cc2)cc1`, the growth is 5% (active) in [1]; 47.6% in [2]; 85.4% in [3]; 46.5% in assay [4]; 80.9% in assay [5]; -48.8% (active) in [6]. Also, the values for the growth in assay [7], in [8] and in [9] were 35.5%, 72.7% and 40%, respectively.

On to `Fc1ccc(-c2nn3c(-c4cc(C(F)(F)F)cc(C(F)(F)F)c4)nnc3s2)cc1`, for which the growth in assay [1] was 95.6%; in [2], 20%; in [3], 95.1%; in [4] it was 21.7%; in assay [5] it was -36.1% (active); in assay [6], 21.6%. In addition, the growth in assay [7] was 12.7%; in assay [8], 24.8%; in assay [9], 40.9%.

As for `CCOC(=O)Nc1ccc2c3c(cccc13)-c1ccccc1-2`, the growth in assay [10] is 13.6%; in assay [3] it was 63.6%; in assay [4] it was 48.5%; in assay [5], 62.7%; in assay [6], 20.9%; in assay [7] it was -19.8% (active). Besides, the results for the growth in assay [8] and in assay [9] were 16.6% and 7.96% (active), respectively.

As to `COc1ccc(/C=C/C(=O)c2cccc(NS(C)(=O)=O)c2)cc1`, the growth was -10.2% (active) in [10]; 81.5% in assay [4]; 110% in assay [5]; 7.92% (active) in assay [6]; 78.1% in [7]; 83.2% in assay [8]. Further, the growth in assay [9] was 85.2%.

On to `NS(=O)(=O)c1ccc(-n2ncc3c(SCc4ccccc4)ncnc32)cc1`, for which the growth in assay [1] is 91.9%; in assay [2] it was 96.1%; in [3], 99.7%; in [4], 104%; in assay [5], 108%; in assay [6], 85.9%. For the same compound, the growth in assay [7] is 99.4%; in assay [8], 97.3%; in assay [9], 101%.

Consider `CC(=O)O[C@H]1CC[C@@]2(C)C(=CC[C@@H]3[C@@H]2CC[C@]2(C)C(c4cccnc4)=CC[C@@H]32)C1`, for which the growth is 30.8% in assay [10]; 95.6% in assay [3]; 47.2% in [4]; 76.7% in [5]; 62.6% in [6]; 70.3% in [7]. Further, the values for the growth in assay [8] and in [9] were -7.37% (active) and 45.4%, respectively.

As for `CCN(CC)c1ccc(/C=C/C(=O)c2cccc(NS(C)(=O)=O)c2)cc1`, the growth in [10] is -4.7% (active); in assay [3] it was 64.4%; in assay [4], 42.2%; in [5], 51.1%; in assay [6], 9.33% (active); in assay [7], 48.5%. In addition, the values for the growth in assay [8] and in [9] were 28.5% and 26.4%, respectively.

Regarding `N#Cc1c(NC(=O)c2ccco2)[n+]([O-])c2cc(Cl)c(Cl)cc2[n+]1[O-]`, the growth in [1] was 92.2%; in [2], 100%; in assay [3], 87.4%; in [4] it was 100%; in assay [5], 118%; in assay [6] it was -12.2% (active). For the same compound, the growth is 109% in assay [7], 84.4% in assay [8] and 88.7% in assay [9].

`COc1cc(/C=C/C(=O)CC(=O)/C=C/c2ccc(OC(=O)C3C4CC5CC(C4)CC3C5)c(OC)c2)ccc1OC(=O)C1C2CC3CC(C2)CC1C3` (stereo unspecified): the growth is 112% in assay [1]; 97.2% in assay [2]; 87.2% in assay [3]; 105% in assay [4]; 110% in assay [5]; 33.3% in assay [6]. For the same compound, the growth in assay [7] is 118%; in [8], 129%; in assay [9], 107%.

For the origin of these results see PubChem BioAssay (NCI).
